# Bioassay records (PubChem)
# Only some compounds are listed: those with a hit (about 1.2% of all), similar ones and a draw of the others.
# ugtP null kill: compounds lethal to S. aureus RN4220 ugtP deletion mutant | OD600 growth, 16 h | growth inhibition, % (no concentration beside the values) | hit rate 0.54% among 330,000; in the data active = growth inhibition above about 68%;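 also: plate controls were untreated wells for no effect and antibiotic for full effect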
# PfHsp40 yeast: rescue of PfHsp40-mediated yeast toxicity; S. cerevisiae expressing PfHsp40, growth rescue, ATP luminescence; growth rescue, % at 12.5 µM; hit rate 0.68% among 340,000; in the data active = growth rescue above about 28%, passing the limit was not always enough;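 also: yeast W303a lacking pdr1 and pdr3 grown in galactose medium; growth measured after three days at 30 °C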
# Sa RN4220 lethal: kills Staphylococcus aureus RN4220; hit rate 0.33% among 330,000; AID 1259311; S. aureus RN4220 growth, OD600, 16 h; inhibition, % (test concentration not listed); in the data active = inhibition above about 85%;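 also: plate controls were untreated cells for no effect and reference antibiotic for full effect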
# PrP 5UTR inh: suppresses PrP 5' UTR mRNA reporter expression | cell-based PrP 5' UTR mRNA reporter, plate reader | inhibition, % (concentration not given with the values) | hit rate 0.35% among 340,000; in the data active = inhibition above about 52%; also: 0 = median of the neutral control wells
# TcdB inh: blocks C. difficile toxin B glycohydrolase activity; P18177; TcdB glycohydrolase enzymatic assay, plate reader; inhibition, % at 9.99 µM; hit rate 0.24% among 350,000; in the data active = inhibition above about 10%
# The depositor's hits bear a star; . = no result shown.
SMILES,ugtP null kill,PfHsp40 yeast,Sa RN4220 lethal,PrP 5UTR inh,TcdB inh
CC(=O)NC(Cc1ccccc1)C(=O)Oc1ccc2ccccc2c1 (stereo not drawn),6,0,4,-2,10*
Cc1ccc(S(=O)(=O)Nc2cccc3c2O[C@H](CN(C)Cc2ccccc2)[C@@H](C)CN([C@@H](C)CO)C3=O)cc1,.,.,.,.,1
C[C@@H]1CN([C@H](C)CO)C(=O)Cc2cc(NS(C)(=O)=O)ccc2O[C@@H]1CN(C)C(=O)NC1CCCCC1,.,.,.,.,-1
O=C(CN1C(=O)COc2ccccc21)N1CCN(c2ccccc2F)CC1,-1,83*,-2,-14,0
CC(=O)Oc1cc2cccc(OC(C)=O)c(=O)c2c(OC(C)=O)c1OC(C)=O,3,158*,20,-19,.
O=C(NC(=S)Nc1ccc2c(c1)OCO2)c1ccc(Cl)cc1,88*,-2,5,-129,.
CO[C@H](CN(C)C(=O)c1ccccc1F)[C@H](C)CN([C@@H](C)CO)S(=O)(=O)c1ccc(Cl)cc1,.,.,.,.,0
COc1ccc(CN(C)C[C@@H]2OCCCC[C@@H](C)Oc3ccc(NS(=O)(=O)c4ccc(F)cc4)cc3C(=O)N([C@H](C)CO)C[C@H]2C)cc1,.,.,.,.,1
CCCCC(=O)NC(=S)Nc1ccccc1N1CCCCC1,84*,-1,-1,-11,.
c1ccc(Nc2cccc(Nc3ccccc3)c2)cc1,-21,69*,-16,-60,.
CCCN(Cc1cc2cccc(C)c2[nH]c1=O)C(=O)c1cccc(OC)c1,1,72*,1,-17,.
COc1cc2cccc(OC)c(=O)c2c(O)c1OC,9,-1,4,-35,0
COc1ccc(-c2cc(C(=O)N3CCN(c4ccccc4F)CC3)c3ccccc3n2)c(OC)c1,11,376*,-1,-9,1
C[C@@H]1CN([C@H](C)CO)C(=O)c2cc(C3=CCCC3)cnc2O[C@H]1CN(C)C(=O)c1ccncc1,.,.,.,.,-3
O=C(c1ccc2c(c1)OCO2)N(Cc1cccs1)C1(C(=O)NC2CCCCC2)CCCCC1,-10,68*,9,-25,.
COC(=O)c1cccc2c1-c1ccccc1C2=NO,21,.,-1,.,.
CCC[C@@H](CN1CCC[C@H]1CN1C(N)=NC[C@@H]1Cc1ccccc1)N1C[C@@H]([C@H](C)CC)N(CCc2ccc(Cl)c(Cl)c2)C1=N,.,3,.,-6,.
O=C(C[C@@H]1CC[C@H]2[C@@H](COC[C@H](O)CN2Cc2ccccc2)O1)NCCc1ccccc1,.,.,.,.,0
O=[N+]([O-])c1ccc(O)c(C=NNC(=S)Nc2ccc(Cl)cc2Cl)c1,100*,.,83,.,.
COc1ccc(-c2ccc3c(c2)[C@H]2[C@H](CCN2C(=O)C2CCCC2)[C@H](CO)N3C)cc1,.,.,.,.,-1
CCC(=Cc1ccccc1)c1cccc2[nH]c3c(OC)cccc3c12,97*,.,39,.,.
O=C(CNc1cccc([N+](=O)[O-])c1)NN=Cc1ccc(F)cc1,5,.,0,.,.
O=C1NC(=S)S/C1=C\c1cc2ccccc2nc1N1CCCCC1,86*,7,84*,-6,0
CC1CN(c2nc3ccccc3cc2-c2ccccc2)CC(C)O1 (stereo not drawn),91*,3,-7,-26,-1
C[C@H]1CN([C@@H](C)CO)C(=O)Cc2cc(NC(=O)NC3CCCCC3)ccc2O[C@H]1CN(C)Cc1ccc(C(F)(F)F)cc1,.,.,.,.,-2
SMILES,ugtP null kill,PfHsp40 yeast,Sa RN4220 lethal,PrP 5UTR inh,TcdB inh
COc1ccc(C)cc1N(CC(=O)Nc1ccc(S(=O)(=O)N2CCOCC2)cc1)S(C)(=O)=O,3,0,2,-13,0
Oc1c(Br)cc(Br)cc1C=NNc1ccc(Cl)nn1,100*,.,21,.,.
COc1ccc(C(=O)CC(=O)C(=O)Nc2ccc(C)cc2Cl)cc1,20,-1,25,-13,-1
CNC(=S)N1CCN(c2c(F)cc3c(=O)c(C(=O)O)cn(C4CC4)c3c2OC)CC1C (stereo not drawn),100*,6,100*,-18,.
C/C=C/c1ccc([C@H]2[C@@H](CO)N3C(=O)CN(S(=O)(=O)c4ccccc4)C[C@@H]23)cc1,.,.,.,.,0
COc1ccc(CCNC(=O)CCCCC(=O)NCCc2ccc(OC)cc2)cc1,1,3,4,-19,0
NNC(=O)C(=O)Nc1ccc(O)cc1,1,0,0,-45,10
Cc1cc(C)c2nc(C)cc(N/N=C/c3ccc(O)cc3)c2c1,.,-1,.,-15,16*
CCC(Cc1c(I)cc(I)c(N)c1I)C(=O)O (stereo not drawn),8,187*,8,-13,3
CCc1ccc(C(=O)NC(=S)Nc2ccc3c(c2)OCCO3)cc1,37,8,16,-155,.
CC1(O)CC(c2ccc(Cl)cc2)=NN1C(=O)c1ccc([N+](=O)[O-])cc1 (stereo not drawn),98*,-1,99*,-6,2
C[C@@H]1C=C[C@](Cc2ccccc2)(C(=O)NCC2CC2)N1C(=O)c1ccccc1,.,-1,.,-31,11*
Cc1c(N/N=C(\C#N)C(=O)c2ccc(Cl)cc2)c(=O)n(-c2ccccc2)n1C,1,99*,44,22,.
Fc1ccc(-c2cc(C(F)(F)C(F)F)[nH]n2)cc1,86*,.,-1,.,2
Cc1cccc(C2=NN(c3ccccc3)[C@@H](C(=O)N3CCOC3=O)[C@@H]2C)c1,15,33*,-7,-13,1
O=C(Nc1ccc(F)cc1)Nc1ccc(S(=O)(=O)N2CCCC2)cc1,-12,0,1,-9,-3
Cc1cc(C)cc(OCC(=O)OC/C(O)=C(\C#N)c2nc3ccccc3[nH]2)c1,-7,28*,2,-11,.
Cc1cc(C)cc(OCC(=O)NNC(=S)NC(=O)C2CC2)c1,33,112*,68,-34,0
O=C(CCc1ccc(O)cc1)c1c(O)cc(O)cc1O,-16,4,1,-15,-5
C#CCOCCOCCOCCNc1nc(N2CCN(C(=O)CCCCCCCCCCNC(=O)[C@H](CCCCN)n3cc(C[C@@H](C)CC)nn3)CC2)nc(N2CCN(C(=O)CCCCCCCCCCNC(=O)[C@H](CCCN=C(N)N)n3cc(C[C@@H](C)CC)nn3)CC2)n1,.,26*,.,7,.
N#C/C(C(N)=O)=c1/ccc2c(c1)N1C3=C(CCCC3)CC3CCCCC31N=2 (stereo not drawn),.,0,.,-3,.
Oc1cccc2ccc(Nc3ccccn3)nc12,29,240*,20,17,.
O=C(NN=Cc1ccncc1)c1ccc(NS(=O)(=O)c2cccs2)cc1,3,.,8,.,.
COC(=O)c1cnc(NNS(=O)(=O)c2ccc(Cl)cc2)nc1C(F)(F)F,-1,-2,6,-26,1
CN(N)c1nc(C(F)(F)F)nc2ccccc12,3,0,5,-16,2
SMILES,ugtP null kill,PfHsp40 yeast,Sa RN4220 lethal,PrP 5UTR inh,TcdB inh
Cc1cccc(Nc2nc(-c3sc(C)nc3C)cs2)c1,90*,1,-7,-45,1
Cc1cc(C(=O)NN=Cc2ccc3c(c2)OCO3)c(C)o1,8,.,4,.,.
O=C(C[C@@H]1CC[C@@H]2[C@H](COC[C@@H](O)CN2C(=O)c2ccccn2)O1)NC1CCC1,.,.,.,.,27*
CCOC(=O)c1c(C)[nH]c(N=Nc2cccc(OC)c2)c1C,0,77*,44,-148,1
COc1ccc(Cl)cc1NC(=O)CN(C)C(=O)Cc1ccc2c(c1)CCC2,-1,0,6,-10,4
Cc1ccc(S(=O)(=O)N(C)C[C@@H]2Oc3c(NC(=O)Nc4c(C)noc4C)cccc3C(=O)N([C@H](C)CO)C[C@@H]2C)cc1,.,.,.,.,0
